The source of these data is PubChem BioAssay (NCATS).

“And” between values parts separate entries of the source, which are not always exact repeats. Equal entries are not always repeated. Results filed as inconclusive are left out. Where a structure was tested more than once in an assay, its records may differ in their call. Unmarked numbers belong to inactive results. The source made the active and inactive calls. Calls come from the whole dose curve; as a rule, active = well fitted activation curve with a large enough effect; inconclusive = small, poorly fitted or top-dose-only effect; inactive = no such curve, though single readings can be large or run the other way.
Potency is the fitted concentration of half-maximal effect.

Chain of Cellular tumor antigen p53 (Homo sapiens) (P04637 whole entry, looked up): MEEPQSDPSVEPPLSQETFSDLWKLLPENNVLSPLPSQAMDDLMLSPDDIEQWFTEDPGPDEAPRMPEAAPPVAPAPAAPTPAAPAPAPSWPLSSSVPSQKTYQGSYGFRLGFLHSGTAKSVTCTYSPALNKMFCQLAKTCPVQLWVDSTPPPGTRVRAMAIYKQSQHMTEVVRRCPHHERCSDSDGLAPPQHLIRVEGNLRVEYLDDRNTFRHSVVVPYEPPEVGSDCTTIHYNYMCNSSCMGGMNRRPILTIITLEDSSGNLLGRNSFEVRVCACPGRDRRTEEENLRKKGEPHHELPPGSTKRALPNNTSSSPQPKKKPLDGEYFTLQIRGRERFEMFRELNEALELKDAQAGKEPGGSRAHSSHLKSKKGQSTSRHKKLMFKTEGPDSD

This experiment addresses Cellular tumor antigen p53 (Homo sapiens) (UniProt P04637). Kind of experiment: Primary qHTS for small molecule compounds that upregulate eGFP-tagged delta133p53alpha (in N-terminal) cells. (AID 2060322).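 For activation: cells pre-induced with doxycycline then dosed without doxycycline; series mostly up to about 56 µM; 0% = DMSO vehicle and 100% = reference activator.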 Note: nearly all actives have a fitted effect of over 75% in size. As to conditions: NCI-H358 eGFP-delta133p53alpha fluorescence, 24 h; activation: stronger effect = higher value. An excerpt:
Assay Development and Screening Technology
National Center for Advancing Translational Sciences (NCATS),
National Institute of Health (NIH), Rockville, Maryland
Cellular senescence (CS) is one of the hallmarks of aging and age-related diseases. Senescent cells are characterized by an irreversible growth arrest, an increase in senescence-associated beta-galactosidase (SA-beta-gal) activity and p16INK4a expression, an activation of the DNA damage response pathways, and the emergence of a senescence-associated secretory phenotype (SASP).
Delta133p53alpha, a human/primate-specific p53 protein isoform, delays or inhibits the induction of CS and SASP in various types of human cells, including progeria-derived fibroblasts, primary normal astrocytes, and CD8+ T lymphocytes. Induction of delta133p53alpha with small molecule compounds may provide therapeutic opportunities for inhibition of senescence/SASP-associated pathologies in progeria syndromes, astrocyte-mediated neuroprotection in neurodegenerative diseases, and possibly prevention and treatment of a wider range of senescence- and aging-associated diseases.
Here we report the development and validation of a cell-based quantitative high throughput screening (qHTS) assay in 1,536-well format. This qHTS assay uses the NCI-H358 cell line with doxycycline-inducible expression of enhanced green fluorescent protein (eGFP)-tagged delta133p53alpha, which allows efficient and highly quantitative measurement of the protein levels.
PROTOCOL TABLE (as described by Inglese J, Shamu CE and Guy RK. 2007)
SEQUENCE No. (e.g., 1, 2, 3, etc.); […] (e.g., Cells, Incubation, Reagent, etc.); VALUE; DESCRIPTION.
1; Cells; 4uL; 800 doxycycline treated cells / well in doxycycline-free media, 1536-well black, clear-bottom low base Aurora microplates.
2; Compounds; 23 nL; Kalypsis pin tool (Wako) equipped with 1536-well pin heads, 5-azacytidine positive control.
3; Incubation; 24 hr; 37C, 5% CO2; 95% relative humidity.
4; Aspiration; 1x; BioTek EL406 washer dispenser (Agilent).
5; Fixing; 3.5% paraformaldehyde, BioTek EL406 washer dispenser (Agilent).
6; Washing; 1x PBS; BioTek EL406 washer dispenser (Agilent).
7; Nuclei staining; 1:1000 dilution of Hoechst 33342 (Thermofisher), BioTek EL406 washer dispenser (Agilent).
8; Incubation; 20 min; in the dark at room temperature.
9; Washing; 2x, 1x PBS (ThermoFisher), BioTek EL406 washer dispenser (Agilent).
10; Reagent; 10 uL; 1x PBS per well, sealed with clear adhesive tape.
NOTES (numbers refer to sequence numbers above).
1. NCI-H358 cells expressing eGFP-tagged delta133p53alpha were grown in T75 culture flasks and treated with doxycycline for 24h, at 10 ng/ml for eGFP-D133p53a cells (N-terminal cell) and 100 ng/ml for D133p53a-eGFP cells (C-terminal cells). Cells were trypsinized, counted using a Counted 3 Automated Cell Counter (Thermo Fisher), and diluted to a concentration of 200,000 cells/ml. A Multidrop Combi Reagent Dispenser (ThermoFisher) was used to dispense 800 cells/well in […] of doxycycline-free media, into 1536-well black/clear bottom low base plates (AuroraMicroplates).
2. After plating cells, 23 nl of compound library, DMSO vehicle control or positive control (5-azacytidine) were transferred by Pin Tool (Wako). The plate map layout was the same for each plate: (column 1) non-doxycycline treated cells + DMSO vehicle control; (column 2) doxycycline treated cells + DMSO vehicle control baseline; (column 3) doxycycline treated cells + positive control 57.5 uM final concentration 5-azacytidine; (column 4) doxycycline treated cells + serial dilution of 5-azacytidine, 16-point 1:2 titration spanning 1.8 nM to […] final concentration; (columns 5-48) doxycycline treated cells + titration of library compounds.
3. Cells were incubated at 37 °C, 5 % CO2, 95% RH with breathable metal lid for 24h.
4-10. […] After two washes, 10 ul of 1X PBS (Thermo Fisher) was dispensed to each well. Clear adhesive plate seals (VWR) were applied and plates stored at 4 °C.
11. […]
On the technique in general: qHTS replaces the single test concentration by a dilution series.
In the case of `CN1C[C@H]2c3ccccc3Oc3ccc(Cl)cc3[C@@H]2C1`, the activation is -34.8% and -0.565%. The same measure, in the same setting: with `Cc1cc(N=Nc2ccc(S(=O)(=O)Nc3ccccn3)cc2)c(N)cc1O` the figure was -5%; with `Cn1cncc1[C@@](N)(c1ccc(Cl)cc1)c1ccc2c(c1)c(-c1cccc(Cl)c1)cc(=O)n2C`, 15.2%. In the case of `CCOc1cc(C(=O)N2CCC(N3CCN(C)CC3)CC2)ccc1Nc1ncc2c(n1)N(C1CCCC1)c1ccccc1C(=O)N2C`, the Potency is 30.1 µM (active). In the case of `Nc1nc2[nH]c(=O)cnc2c(=O)[nH]1`, the activation was -25.1%. Same read-out and setting: with `CC(C)(C)Sc1c(CC(C)(C)C(=O)O)n(Cc2ccc(Cl)cc2)c2ccc(OCc3ccc4ccccc4n3)cc12` the figure was 0%. The same measure, in the same setting: then `CC(C)(C)c1cc(NC(=O)Nc2ccc(-c3cn4c(n3)sc3cc(OCCN5CCOCC5)ccc34)cc2)no1`, with 10.5% and 25%. Same read-out and setting: with `c1cnc2cc3c(cc2n1)C1CNCC3C1` the figure was -5.72% and -13.8%; with `CN1[C@@H]2CC(OC(=O)[C@H](CO)c3ccccc3)C[C@H]1[C@@H]1O[C@@H]12` (stereo not given in full), -10.7%. As for `CC(C)CC(=O)OC1OC=C(CO[C@@H]2O[C@H](CO)[C@@H](O)[C@H](O)[C@H]2O)C2CC(O)C(O)(CO)C12` (stereo not given in full), the activation is 15.2%. The same measure, in the same setting: with `O=C(CN1C(=O)C2(CCCC2)NCC1c1cc(F)cc(F)c1)Nc1ccc2c(c1)CC1(C2)C(=O)Nc2ncccc21` (stereo not given) the figure was 0.477%; with `CN1CCC(=C2c3ccccc3CCc3sccc32)CC1`, -15.1% and 66.1%; with `C/C=C(/COC(=O)/C(C)=C/C)C(=O)OC/C=C/c1ccc(OC)cc1`, 0.893%. Regarding `CCCCCCCCCCCCCCCCCCOCC(O)CO` (stereo not given), the activation is -16.4%. For the compound `NC(=O)c1cccc(N)c1`, the activation is 7.85%.

As for `O=C1NC(=O)C(c2cn(-c3ccccc3)nc2-c2ccc(F)cc2)N1` (stereo not given), the activation is 4.33%. `O=C(/C=C/c1ccccc1O)O[C@@H]1O[C@H](CO)[C@@H](O)[C@H](O)[C@H]1O`: the activation is 0%. On to `C[C@]12CC[C@@H]3c4ccc(O)cc4CC[C@H]3[C@@H]1CC[C@@H]2OC(=O)CCC1CCCC1`, for which the Potency is 30.9 µM (active) and the activation is 19.6%. Turning to `C=Cc1ccc(O[C@@H]2O[C@H](CO[C@@H]3O[C@@H](C)[C@H](O)[C@@H](O)[C@H]3O)[C@@H](O)[C@H](O)[C@H]2O)cc1`, the activation is 0.893%. Still for that read-out and setting: with `Nc1nc2c(c(N3CCNCC3)n1)CCC1=C2[C@@H]2CCCC[C@@H]2O1` the figure was -18.1%. Still for that read-out and setting: with `Nc1nc2ccc(Cl)cc2n2c(-c3ccccc3)nnc12` the figure was -21.3%; with `O=S(=O)(Cc1ccccc1)Nc1ccc(-c2ccc3c(cnn3-c3ccc(F)cc3)c2)c(C(F)(F)F)c1`, -1.91%. Regarding `CC(C)=CCC/C(C)=C/CO[C@@H]1O[C@H](CO[C@@H]2OC[C@](O)(CO)[C@H]2O)[C@@H](O)[C@H](O)[C@H]1O`, the activation was 2.29%. For `COC(=O)C=CC(=O)OC`, the activation is -16.5%.

On to `CC1OC(OC2CCC3(C)C(CCC4(C)C3CC=C3C5CC(C)(C)CCC5(C(=O)OC5OC(CO)C(O)C(O)C5O)CCC34C(=O)O)C2(C)C)C(O)C(O)C1O` (stereo not given), for which the activation is 0.763%. Still for that read-out and setting: with `CCOc1ccccc1C(N)=O` the figure was -11.9%; with `CC(=O)[C@@H]1CC[C@]2(C(=O)O)CC[C@]3(C)C(CCC4[C@@]5(C)CC[C@H](O)C(C)(C)C5CC[C@]43C)C12` (stereo not given in full), 8.4%. With `CC(C)(C)NCC(O)c1cc(O)cc(O)c1` (stereo not given), the activation is 2.51% and 8.65%. `C[C@@H]1O[C@@H](O[C@H]2[C@@H]3C=CO[C@@H](O[C@@H]4O[C@H](CO)[C@@H](O)[C@H](O)[C@H]4O)[C@@H]3[C@@]3(CO)O[C@@H]23)[C@H](OC(=O)/C=C/c2ccccc2)[C@H](O)[C@H]1O`: the activation was 4.46%. With `CN/C(=C\[N+](=O)[O-])NCCSCc1csc(CN(C)C)n1`, the activation was -0.837%. Still for that read-out and setting: with `COc1ccc2nc(SCc3ncc(C)c(OC)c3C)[nH]c2c1` the figure was 7.34%. Still for that read-out and setting: then `COc1cc(/C=C2\CCCN([C@@H](C)c3ccc(F)cc3)C2=O)ccc1-n1cnc(C)c1`, with -22.3%. Regarding `CCCCNC(=O)NS(=O)(=O)c1ccc(C)cc1`, the activation was -35.6% and -11.9%. As for `CC(C)Nc1nc(Nc2ccccc2)nc(-c2ccccc2)n1`, the activation was 2.39%.

For `CC(=O)N[C@@H]1[C@H](O[C@@H]2c3ccc(c(Cl)c3)Oc3cc4cc(c3O[C@H]3O[C@H](CO)[C@@H](O)[C@H](O)[C@H]3NC(=O)CCCCCCCC(C)C)Oc3ccc(cc3Cl)C[C@H]3NC(=O)[C@H](N)c5ccc(O)c(c5)Oc5cc(O)cc(c5)[C@H](NC3=O)C(=O)N[C@H]4C(=O)N[C@H]3C(=O)N[C@@H]2C(=O)N[C@@H](C(=O)O)c2cc(O)cc(O[C@H]4O[C@H](CO)[C@@H](O)[C@H](O)[C@H]4O)c2-c2cc3ccc2O)O[C@H](CO)[C@@H](O)[C@@H]1O`, the activation is 25.3%. Still for that read-out and setting: with `CC1CC(C(O)C(C)(C)O)OC2CC3(C)C4(C)CCC5C(C)(C)C(=O)CCC5(C)C4CCC3(O)C12O` (stereo not given) the figure was -11.5%; with `CCC(C)C(=O)OC1CC(C)C=C2C=CC(C)C(CCC(O)CC(O)CC(=O)O)C21` (stereo not given), -1.53%; with `CC1C(=O)N(C)C(=O)c2nc[nH]c21` (stereo not given), -19.1%. On the same count and under the same terms, then `CNC(=O)[C@H](Cc1ccccc1)NC(=O)[C@H](CC(C)C)[C@H](CSc1cccs1)C(=O)NO`, with -8.09%.
